Laboratory results from PubChem BioAssay AID1434 (Sanford-Burnham Center for Chemical Genomics, 2008).
Where “and” joins values, the source holds several entries; their conditions need not be identical. Equal values may be shown once. The campaign covered roughly 220,000 compounds. About 1,600 (0.73%) were called active.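 The calls were made as follows: active = mean inhibition across duplicate retests at 20 µM reaching about 50% (limit read from the data); inactive = the rest, inconclusive results apart.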 For the sample, actives were picked, then their nearest neighbours and some compounds at random.

Target: Runt-related transcription factor 1 (Homo sapiens) + Core-binding factor subunit beta (Homo sapiens) (UniProt Q01196+Q13951)
Test: inhibitors of RUNX1 Runt–CBFb-SMMHC binding, primary screen, biochemical, FRET, Cerulean-Runt, Venus-CBFb-SMMHC, uHTS (AID 1434);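 also: 0% = DMSO wells and 100% = wells with excess untagged CBFb-SMMHC; inhibitors lower the FRET ratio by blocking Runt binding to CBFb-SMMHC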
Conditions: Cerulean-Runt/Venus-CBFb-SMMHC FRET ratio 530/480, 1 h, at 20 µM, stronger effect = higher value

Chain of Runt-related transcription factor 1 (Homo sapiens) + Core-binding factor subunit beta (Homo sapiens) (Q01196 whole entry, looked up): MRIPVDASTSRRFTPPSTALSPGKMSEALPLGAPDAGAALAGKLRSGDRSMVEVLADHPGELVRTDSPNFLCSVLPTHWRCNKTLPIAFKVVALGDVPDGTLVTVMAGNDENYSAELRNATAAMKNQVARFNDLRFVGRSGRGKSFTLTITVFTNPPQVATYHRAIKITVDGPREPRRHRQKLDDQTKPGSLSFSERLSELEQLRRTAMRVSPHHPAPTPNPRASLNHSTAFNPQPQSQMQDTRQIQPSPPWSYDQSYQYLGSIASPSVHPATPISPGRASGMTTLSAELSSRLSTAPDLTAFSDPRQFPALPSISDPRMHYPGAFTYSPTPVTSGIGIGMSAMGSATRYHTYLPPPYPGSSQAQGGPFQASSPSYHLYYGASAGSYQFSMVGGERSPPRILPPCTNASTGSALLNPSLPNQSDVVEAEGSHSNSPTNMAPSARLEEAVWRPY
Chain of Runt-related transcription factor 1 (Homo sapiens) + Core-binding factor subunit beta (Homo sapiens) (Q13951 whole entry, looked up): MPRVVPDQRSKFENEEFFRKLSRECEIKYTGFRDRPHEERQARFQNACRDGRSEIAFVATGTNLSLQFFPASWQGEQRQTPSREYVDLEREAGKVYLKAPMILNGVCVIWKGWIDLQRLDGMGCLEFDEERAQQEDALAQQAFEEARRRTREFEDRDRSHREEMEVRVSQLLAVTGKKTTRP

Row | Compound | inhibition | inhibition (retest duplicate average)
1 | CCOC(=O)c1oc2c(CN3CCN(CCO)CC3)c(O)c(CC)cc2c(=O)c1-c1nc2ccccc2s1 | 47.8% (inactive) | –
2 | COc1ccc(NC(=O)C(Br)C(C)C)cc1 (centres undefined) | 2.9% (inactive) | –
3 | CCOC(=O)c1c(NC(=S)Nc2ccccc2)sc2c1CCN(C)C2 | 159% (active) | 140%
4 | O=c1c(Cl)c(NCc2ccc(F)cc2Cl)cnn1C12CC3CC(CC(C3)C1)C2 | 3.5% (inactive) | –
5 | COc1ccc(C2CC(c3cccs3)=NN2c2ccccc2)cc1 (centres undefined) | 91% (active) | 53.7%
6 | N#CC1=C(N)N(c2ccccc2)C2=C(C(=O)CCC2)C1c1ccccc1 (centres undefined) | 29.5% (inactive) | –
7 | CN(C)CCCn1c(N)c(C#N)c2nc(C#N)c(C#N)nc21 | 78.7% (active) | 69.9%
8 | N#Cc1ccc(Oc2ccc(C(F)(F)F)cc2NC(=O)c2ccc(F)cc2)cc1 | -0.8% (inactive) | –
9 | N#CC1=C(N)OC2=C(C(=O)CCC2)C1C1CC=CCC1 (centres undefined) | 4.6% (inactive) | –
10 | O=C(Nc1ccc(Cl)cc1)Nc1nnc(/C=C/c2ccccc2)s1 | 6.5% (inactive) | –
11 | CCCc1cc(=O)oc2c(C)c(O)c(CN3CCCCC3)cc12 | 70.4% (active) | 121%
12 | CCN(CC)c1ccc2cc(C(N)=O)/c(=N\NC(=O)c3ccncc3)oc2c1 | -128% (inactive) | –
13 | O=C(NCc1ccco1)c1cccn2c(=O)c3c4c(sc3nc12)CCCC4 | 0.4% (inactive) | –
14 | CCCNC(=O)c1c(N)n(-c2ccc(S(N)(=O)=O)cc2)c2nc3ccccc3nc12 | 80.5% (active) | 104%
15 | C=CCn1c(SCC(N)=O)nnc1-c1cc2c(s1)CCC(CC)C2 (centres undefined) | -3.6% (inactive) | –
16 | COC(=O)C1=C(C)OC(N)=C(C#N)C1c1cc(OC)ccc1OC (centres undefined) | -18.1% (inactive) | –
17 | CC(C)N(Cc1ccccc1)C(=O)COC(=O)c1cnccn1 | -2.4% (inactive) | –
18 | COc1ccc(Cl)cc1S(=O)(=O)N1CCC(O)(c2ccc(Cl)cc2)CC1 | -1.4% (inactive) | –
19 | Cc1ccc(-c2nc3ccccc3[nH]c2=O)cc1 | 3.7% (inactive) | –
20 | COc1ccc(N2CCN(C(=O)CSc3nc4cc(OC)c(OC)cc4cc3C#N)CC2)cc1 | 9.4% (inactive) | –
21 | Cc1cc(C)nc(SCc2cn3c(C)cc(C)nc3n2)n1 | -4% (inactive) | –
22 | COc1cccc(C(=O)c2cc3ccc(O)cc3oc2=O)c1 | 165% (active) | 194%
23 | CC(=O)N1CCN(S(=O)(=O)c2cccc(C(=O)NC3CCC(C)CC3)c2)CC1 (centres undefined) | 4.4% (inactive) | –
24 | Cc1ccc(Nc2nc(N)nc(CN3CCN(Cc4ccccc4)CC3)n2)cc1Cl | 1.7% (inactive) | –

Row | Compound | inhibition | inhibition (retest duplicate average)
25 | Nc1cccc(-c2cc(-c3ccccc3)nc(-c3cccc(N)c3)n2)c1 | 1.4% (inactive) | –
26 | COc1ccc2c(c1)CCc1c(C(=O)N3CCCC3)noc1-2 | -2.4% (inactive) | –
27 | Cc1cc(C)cc(NC(=O)NC2CCN(CC(=O)Nc3cccc(Cl)c3C)CC2)c1 | 0.9% (inactive) | –
28 | CC(C)Cn1c(CCC(=O)O)ccc1-c1cccs1 | 179% (active) | 134%
29 | O=C1c2ccccc2S(=O)(=O)N1CC(O)Cn1c2ccccc2c2ccccc21 (centres undefined) | 4.1% (inactive) | –
30 | Cc1ccc(C(=O)OC(C)CN2CCOCC2)cc1 (centres undefined) | -0.1% (inactive) | –
31 | Cc1cccn2c(=O)c3cc(C(=O)N4COCC4(C)C)n(C)c3nc12 | 1.5% (inactive) | –
32 | CCOC(=O)C(=CNNc1ccsc1C(=O)OC)C(=O)OCC | -1.9% (inactive) | –
33 | COc1ccc2cc1Oc1ccc(cc1)C[C@H]1c3cc(c(OC)cc3CCN1C)Oc1c(O)c(OC)cc3c1[C@H](C2)N(C)CC3 | -0.6% (inactive) | –
34 | O=C(CCc1ccccc1)NNc1ccc(F)cc1 | -0.8% (inactive) | –
35 | CCCC(=O)Nc1nnc(-c2ccccc2)o1 | 0.5% (inactive) | –
36 | COc1ccc(C2C(C#N)=C(N)Oc3cc(N)ccc32)cc1OC (centres undefined) | 102% (active) | 108%
37 | N#Cc1cnn2cc(CCN3CCOCC3)c(-c3ccc(F)cc3)nc12 | -1.8% (inactive) | –
38 | COc1ccc(CCn2c(=N)c(C(=O)NCc3ccco3)cc3c(=O)n4cccc(C)c4nc32)cc1 | 142% (active) | 170%
39 | CCOc1ccc2cc(C#N)c(SCC(=O)OC)nc2c1 | -89.9% (inactive) | –
40 | CC(C)OCCCNC(=O)c1cc(Sc2ccc(F)cc2)nc2ccccc12 | 0.5% (inactive) | –
41 | O=C(Nc1cc2ccccc2oc1=O)C1CCCCC1 | -0.3% (inactive) | –
42 | CCCCCCCN=C(C)c1ccccc1O | -0.5% (inactive) | –
43 | CN(C)c1nc(N)nc(Cn2nnc(-c3ccc(C(F)(F)F)cc3)n2)n1 | 1.3% (inactive) | –
44 | O=c1oc2c(CN3CCCCC3)c(O)ccc2c2c1CCCCC2 | 93.5% (active) | 148%
45 | O=C(Oc1c(-c2ccco2)oc2ccccc2c1=O)c1cccnc1 | 92.5% (active) | 70.6%
46 | Cc1ccc(C)c(Cn2nnc3c(=O)[nH]c(C(=O)Nc4ccc(F)cc4)nc32)c1 | 1.2% (inactive) | –
47 | CC(C)(C)c1cc(C(=O)N/N=C/c2ccc([N+](=O)[O-])s2)n[nH]1 | -11.1% (inactive) | –
48 | O=C(CCCO)N/N=C/c1cc(Br)ccc1O | 14.5% (inactive) | –

Row | Compound | inhibition | inhibition (retest duplicate average)
49 | N=c1oc2ccccc2cc1C(=O)N/N=C/c1ccccc1 | -6.4% (inactive) | –
50 | NC(=O)COc1ccc2c3c(c(=O)oc2c1)CCCCC3 | -10.6% (inactive) | –
51 | COCc1[nH]nc2c1C(C1C=CCCC1)C(C#N)=C(N)O2 (centres undefined) | 3.6% (inactive) | –
52 | COC(=O)COc1ccc2oc(=O)cc(C)c2c1 | 0.6% (inactive) | –
53 | CCN(CC)CCC(c1cc(OC)c(OC)c(OC)c1)c1c(OC)cc(OC)c2c(-c3ccccc3)cc(=O)oc12 (centres undefined) | 1.1% (inactive) | –
54 | CC(=O)c1c(C)[nH]c(C(=O)OCC(=O)Nc2cc(S(=O)(=O)N3CCCCC3)ccc2C)c1C | -9.5% (inactive) | –
55 | Cc1ccccc1NC(=O)c1nn(-c2ccc(F)c(F)c2)ccc1=O | 3.1% (inactive) | –
56 | Cc1ccnc(N2CCC(C(=O)NC3CCCCCC3)CC2)n1 | 0.3% (inactive) | –
57 | N#CCc1ccc(OC(=O)c2cccnc2)cc1 | 3% (inactive) | –
58 | CC(C)C1Nc2c(C(=O)O)cccc2C(Nc2ccccc2C(=O)O)C1(C)C (centres undefined) | -10% (inactive) | –
59 | COc1cccc(C(=O)Nc2ccc(N3CCCC3)cc2)c1 | 5.7% (inactive) | –
60 | NS(=O)(=O)c1ccc(NC2=CC(c3ccc(F)cc3)N(c3ccc(S(N)(=O)=O)cc3)C2=O)cc1 (centres undefined) | -4.3% (inactive) | –
61 | COC(=O)C1=CN(C)C=C(C(=O)OC)C1c1ccc(Cl)cc1Cl | 60.9% (active) | 91.8%
62 | N#CC1=C(N)Oc2c(ccc3cccnc23)C1c1ccncc1 (centres undefined) | -1.6% (inactive) | –
63 | NC(=O)c1c(NC(=O)CSc2nc(N)cc(=O)[nH]2)sc2c1CCCC2 | -8.6% (inactive) | –
64 | CCOC(=O)NNc1cc(C(F)(F)F)ccn1 | -0.5% (inactive) | –
65 | Cc1c(Cc2ccccc2)c(=O)oc2cc(OCC(N)=O)ccc12 | 2.5% (inactive) | –
66 | COC(=O)CCCC1=CC2=CC(=O)C(C)(OC(=O)c3cccs3)C(=O)C2=CN1CC(C)C (centres undefined) | -2.8% (inactive) | –
67 | CN(C)NC(=O)c1csnc1-c1c(Cl)cccc1Cl | 6% (inactive) | –
68 | CN1C(=O)/C(=C/C=C2\SCCN2C)OC1=S | 84.2% (active) | 79.9%
69 | O=c1[nH]c(=S)[nH]c2[nH]c(=S)[nH]c12 | 45.1% (inactive) | –
70 | CS(=O)(=O)c1sc2nc(-c3ccccc3)cc(-c3ccccc3)c2c1N | 83.9% (active) | 108%
71 | Cc1cc(=O)[nH]c(N/N=C/c2c(C)nn(-c3ccccc3Cl)c2Cl)n1 | -3% (inactive) | –
72 | Cc1cc2oc(=O)cc(CN3CCN(S(=O)(=O)c4cccs4)CC3)c2cc1C(C)C | -6.5% (inactive) | –

Row | Compound | inhibition | inhibition (retest duplicate average)
73 | CC(C)c1cc(NCc2ccccn2)n2c(nc3ccccc32)c1C#N | 29.3% (inactive) | –
74 | CCCN(CC(=O)Nc1ccc(OC)c(OC)c1)CC(=O)Nc1ccc(F)c(F)c1F | -1.9% (inactive) | –
75 | COc1cc(C(=O)N[C@@H](C)C(=O)NCc2ccco2)cc(OC)c1OC | -2.9% (inactive) | –
76 | Cc1cccc(-n2ncc(C#N)c2-n2cccc2)c1 | -1.3% (inactive) | –
77 | COc1ccc(OCCNS(=O)(=O)Cc2ccccc2)cc1 | 2.9% (inactive) | –
78 | c1csc(-c2cn3c(n2)SCC3)c1 | -6.8% (inactive) | –
79 | COCCC(=O)Nc1ccc2c(c1)CN(C(=O)CCOC)CC2 | -1% (inactive) | –
80 | Nc1nc(Nc2ccccc2)nc(NCCO)c1[N+](=O)[O-] | 0.8% (inactive) | –
81 | Cc1cc(=O)[nH]c(N/N=C/c2ccc3c(c2)OCCO3)n1 | -9.8% (inactive) | –
82 | COC(=O)/C=C\C(=O)Nc1cccc([N+](=O)[O-])c1 | 56% (active) | 62.5%
83 | CC(C)=C1C2CCC1C1C(=O)N(NC(=O)c3ccco3)C(=O)C21 (centres undefined) | -1.2% (inactive) | –
84 | c1ccc2cc3c(NCCN4CCOCC4)ccnc3cc2c1 | 78.2% (active) | 71.5%
85 | CC(=O)Nc1ccc(Sc2ccccc2C(=O)N2CCCC2)cn1 | -3.9% (inactive) | –
86 | COc1ccc(C2/C=C\CN(CC(C)C)CC(=O)N2Cc2ccc(F)cc2)cc1 (centres undefined) | 0.3% (inactive) | –
87 | Cc1cc(C)c2nc(-c3ccco3)cc(C(=O)O)c2c1 | 21.4% (inactive) | –
88 | CNC(=O)c1cccc2nc3ccccc3nc12 | 9% (inactive) | –
89 | CCN1C(=O)/C(=C2/Sc3ccccc3N2CCCS(=O)(=O)O)SC1=S | 82.6% (active) and 93.8% (active) | 113% and 124%
90 | CC(C)c1ccc(Nc2ncccc2C#N)cc1 | 2.1% (inactive) | –
91 | Cc1cc(C#N)c(SCC(N)=O)nc1-c1ccc(F)cc1 | 14.7% (inactive) | –
92 | COCCCn1c2nc3ccccc3nc2c2c(=O)n(Cc3ccc(Cl)cc3)c(C)nc21 | 7.3% (inactive) | –
93 | CN1CCN(S(=O)(=O)c2cccc(C(=O)O)c2)CC1 | -1.8% (inactive) | –
94 | COCCCn1c(-c2cccs2)nc2nc3ccccc3nc21 | 87.7% (active) | 99.9%
95 | CCOC(=O)c1c(C)c(C(=O)NCCc2ccc(S(N)(=O)=O)cc2)c(C)n1CC | -1.6% (inactive) | –
96 | Cc1ccc2c(CSc3nncs3)cc(=O)oc2c1 | -1% (inactive) | –
